Assay results as given in PubChem BioAssay (Tox21).
Results filed as inconclusive are left out. Activity calls are given as the source filed them. Unless noted, calls follow the shape of the dose curve; as a rule, active = well fitted curve in the direction sought with a large enough effect in the repeat runs; inconclusive = weak or mixed curves; inactive = no such curve, though single readings can be large; an effect the other way counts as inactive or inconclusive.

Tests used:
[1] = qHTS assay for small molecule agonists of the p53 signaling pathway (AID 651631; calls by dose curve; also: nearly all actives have a fitted effect of over 15% in size)
Outline: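 We treat p53RE-bla HCT-116 cells with compounds for 16 h at 37 °C, add LiveBLAzer B/G FRET substrate for 2 h at room temperature, and measure fluorescence intensity.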

[2] = qHTS assay for small molecules that induce genotoxicity in human embryonic kidney cells expressing luciferase-tagged ATAD5 (AID 651632); also: nearly all actives have a fitted effect of over 15% in size
Outline: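 HEK293T cells carrying luciferase-tagged ATAD5 were given compound or DMSO vehicle and incubated 16 hr at 37C, 5% CO2. Luciferase activity was read after 30 min at room temperature with Amplite; a rise signals genotoxic stress.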

[3] = qHTS assay for small molecule agonists of the p53 signaling pathway - cell viability (AID 651633; calls by dose curve;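 also: p53RE-bla HCT reporter cells with a stable beta-lactamase p53 reporter; series mostly up to about 83 µM; nearly all actives have a fitted effect of over 30% in size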)
Outline: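 Viability counter-read: CellTiter-Glo luminescence (30 min, room temperature) in the same p53RE-bla plates. These plates had been exposed to compounds for 16 h at 37 C.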

[4] = qHTS assay for small molecules that induce genotoxicity in human embryonic kidney cells expressing luciferase-tagged ATAD5 - cell viability (AID 651634; calls by dose curve; also: nearly all actives have a fitted effect of over 25% in size)
Outline: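 HEK293T cells carrying luciferase-tagged ATAD5, 2,000 cells/well, exposed to compound for 15.5 hr at 37C. Viability read as live-cell protease activity by CellTiter-Fluor fluorescence after 30 min at 37C.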

[5] = qHTS assay for small molecule disruptors of the mitochondrial membrane potential - cell viability (AID 720634; calls by dose curve;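 also: human HepG2 liver cancer cells; series mostly up to about 83 µM; nearly all actives have a fitted effect of over 20% in size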)
Outline: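 HepG2 cells, 2,000 per well, attached overnight, then treated 1 hr at 37 C, 5% CO2. Viability read as ATP by CellTiter-Glo luminescence after 30 min at room temperature. Read in the same wells as the m-MPI membrane-potential dye assay.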

[6] = qHTS assay for small molecule disruptors of the mitochondrial membrane potential (AID 720635)
Outline: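 Mitochondrial membrane potential tracked with Mito-MPS dye, red aggregates (ex 540/em 590 nm) against green monomers (ex 490/em 535 nm). Compound treatment 1 hr at 37C, dye 30 min in HepG2.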

[7] = qHTS assay to test for compound auto fluorescence at 590 nm (red) in HepG2 cells (AID 720674)
Outline: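 We screened compounds on adherent HepG2 cells, incubating them for an hour at 37 C in 5% CO2 before reading emission at 590 nm under 540 nm excitation; values reflect equivalence to Rose Bengal sodium fluorescence.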

[8] = qHTS assay to test for compound auto fluorescence at 535 nm (green) in HepG2 cells (AID 720675)
[9] = qHTS assay to test for compound auto fluorescence at 460 nm (blue) in HEK293 cells (AID 720678)
Outline: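 Auto fluorescence in the blue band was quantified as triamterene equivalency. HEK293 cells were seeded at 2,000/well, dosed after a 4-5 hr attachment, and kept overnight at 37C before the 405/460 nm reading.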

[10] = qHTS assay to test for compound auto fluorescence at 590 nm (red) in HEK293 cells (AID 720679)
Outline: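 Autofluorescence equivalency to Rose Bengal sodium, 540/590nm, in HEK293 cells exposed overnight to 23 nL compound per well.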
% is scaled to controls: 0 for no effect and ±100 for the full control effect.

CCN(CCO)CCn1c(Cc2ccccc2)nc2c1c(=O)n(C)c(=O)n2C
inactive: Potency [1] | outcome [2] | Potency [3] | Potency [4] | Potency [5] | Potency [6] | outcome [7] | outcome [8] | outcome [9] | outcome [10]

CC1NCCOC1c1ccccc1 (centres undefined)
inactive: Potency [1] | outcome [2] | Potency [3] | Potency [4] | Potency [5] | Potency [6] | outcome [7] | outcome [8] | outcome [9] | outcome [10]

CN1C(=O)COc2c(C(=O)NC3CN4CCC3CC4)cc(Cl)cc21 (centres undefined)
inactive: outcome [2] | Potency [3] | Potency [4] | Potency [5] | outcome [7] | outcome [8] | outcome [9] | outcome [10]

COc1cccc([C@@]2(O)CCCC[C@@H]2CN(C)C)c1
inactive: outcome [2] | Potency [3] | Potency [4] | Potency [5] | outcome [7] | outcome [8] | outcome [9]

O=C(O)C(Br)(Br)Br
inactive: outcome [2] | Potency [3] | Potency [4] | Potency [5] | Potency [6] | outcome [7] | outcome [8] | outcome [9] | outcome [10]

CCC1(c2ccccc2)C(=O)N(COC)C(=O)N(COC)C1=O
inactive: outcome [2] | Potency [3] | Potency [4] | Potency [5] | Potency [6] | outcome [7] | outcome [8] | outcome [9] | outcome [10]

CC(C)[C@]12CC(=O)[C@H](C)[C@H]1C2
inactive: outcome [2] | Potency [3] | Potency [4] | Potency [5] | Potency [6] | outcome [7] | outcome [8] | outcome [9] | outcome [10]

CN=CNc1ccc(C)cc1C
inactive: outcome [2] | Potency [3] | Potency [4] | Potency [5] | outcome [7] | outcome [8] | outcome [9] | outcome [10]

CCC1(c2cccc(O)c2)CCCCN(C)C1 (centres undefined)
inactive: outcome [2] | Potency [3] | Potency [4] | Potency [5] | fluorescence, relative to Rose Bengal [7] 0.128% [at 18.6 µM] | fluorescence, % of fluorescein control [8] 0.0413% [at 18.6 µM] | fluorescence, % of triamterene [9] 0.018% [at 18.6 µM] | fluorescence, % of fluorescent control [10] 0.162% [at 18.6 µM]

CCCN1CCC[C@@H]2Cc3nc(N)ncc3C[C@H]21
inactive: outcome [2] | Potency [3] | Potency [4] | Potency [5] | outcome [7] | outcome [8] | outcome [9]

OCC(Cl)CCl (centres undefined)
inactive: outcome [2] | Potency [3] | Potency [4] | Potency [5] | Potency [6] | outcome [7] | outcome [8] | outcome [9] | outcome [10]

CCCC[N+](=O)[O-]
inactive: outcome [2] | Potency [3] | Potency [4] | Potency [5] | outcome [7] | outcome [8] | outcome [9] | outcome [10]

CCC1(CC)C(=O)C=CNC1=O
inactive: outcome [2] | Potency [3] | Potency [4] | Potency [5] | Potency [6] | outcome [7] | outcome [8] | outcome [9] | outcome [10]

O=P(O)(O)CN(CP(=O)(O)O)CP(=O)(O)O
inactive: outcome [2] | Potency [3] | Potency [4] | Potency [5] | fluorescence, relative to Rose Bengal [7] -0.158% [at 18.6 µM] | fluorescence, % of fluorescein control [8] -0.0161% [at 18.6 µM] | fluorescence, % of triamterene [9] 0.0178% [at 18.6 µM] | fluorescence, % of fluorescent control [10] 0.149% [at 18.6 µM]

[P]#[In]
inactive: outcome [2] | Potency [3] | Potency [4] | Potency [5] | outcome [7] | outcome [8] | outcome [9]

O=C(CCl)NCO
inactive: outcome [2] | Potency [3] | Potency [4] | Potency [5] | outcome [7] | outcome [8] | outcome [9]

C#CC(C)(C)O
inactive: outcome [2] | Potency [3] | Potency [4] | Potency [5] | outcome [7] | outcome [8] | outcome [9]

COc1ccc(C=O)cc1O
inactive: outcome [2] | Potency [3] | Potency [4] | Potency [5] | outcome [7] | outcome [8] | outcome [9]

C/C(=N\NC(=O)Nc1cc(F)cc(F)c1)c1ncccc1C(=O)O
inactive: outcome [2] | Potency [3] | Potency [4] | Potency [5] | Potency [6] | outcome [7] | outcome [8] | outcome [9] | outcome [10]

N[C@@H]1C[C@H]1c1ccccc1
inactive: outcome [2] | Potency [3] | Potency [4] | Potency [5] | outcome [7] | outcome [8] | outcome [9] | outcome [10]

BrCC1CO1 (centres undefined)
inactive: outcome [2] | Potency [3] | Potency [4] | Potency [5] | outcome [7] | outcome [8] | outcome [9] | outcome [10]

CCOC(=O)NC(C)(C)Cc1ccc(Cl)cc1
inactive: outcome [2] | Potency [3] | Potency [4] | Potency [5] | Potency [6] | outcome [7] | outcome [8] | outcome [9] | outcome [10]

C[C@]12C=CC(=O)C=C1CC[C@@H]1[C@@H]2CC[C@@]2(C)[C@H]1CC[C@]2(C)O
inactive: outcome [2] | Potency [3] | Potency [4] | Potency [5] | Potency [6] | outcome [7] | outcome [8] | outcome [9] | outcome [10]

C(COCC1CO1)OCC1CO1 (centres undefined)
inactive: outcome [2] | Potency [3] | Potency [4] | Potency [5] | outcome [7] | outcome [8] | outcome [9] | outcome [10]

CC[C@H](O)C(C[C@H](C)N(C)C)(c1ccccc1)c1ccccc1
inactive: outcome [2] | Potency [3] | Potency [4] | Potency [5] | outcome [7] | outcome [8] | outcome [9] | outcome [10]

CC[C@@H](CO)NC(=O)[C@@H]1C=C2c3cccc4[nH]cc(c34)C[C@H]2N(C)C1
inactive: outcome [2] | Potency [3] | Potency [4] | Potency [5] | Potency [6] | outcome [7] | outcome [8] | outcome [9] | outcome [10]

NCCOS(=O)(=O)O
inactive: outcome [2] | Potency [3] | Potency [4] | Potency [5] | outcome [7] | outcome [8] | outcome [9]

CCC(=O)OC1(c2ccccc2)CCN(C)CC1
inactive: outcome [2] | Potency [3] | Potency [4] | Potency [5] | Potency [6] | outcome [7] | outcome [8] | outcome [9] | outcome [10]

CC1=C2[C@H]3OC(=O)[C@@H](C)[C@@H]3CC[C@@]2(C)C=CC1=O
inactive: outcome [2] | Potency [3] | Potency [4] | Potency [5] | Potency [6] | outcome [7] | outcome [8] | outcome [9] | outcome [10]

CCOC(=O)CC(SP(=S)(OC)OC)C(=O)OCC (centres undefined)
inactive: outcome [2] | Potency [3] | Potency [4] | Potency [5] | Potency [6] | outcome [7] | outcome [8] | outcome [9] | outcome [10]
